# Experimental data as given in PMC4336329 (PLoS ONE, 2015).
# The campaign covered roughly 310,000 compounds. About 14,000 (4.5%) showed an effect of 50% or more. Effects have a minus sign here. What follows is part of a selection rich in strong results, with near analogues and random picks from the rest.
# Target: human ether-à-go-go-related gene (hERG) potassium channel (human, UniProt Q12809)
# Experiment: primary screen, population patch clamp on CHO cells stably expressing hERG; higher = less effect of the substance
# 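Further: peak tail current of the secondary pulse compared with the same well before compound.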
# human ether-à-go-go-related gene (hERG) potassium channel, sequence (Q12809 whole entry, looked up): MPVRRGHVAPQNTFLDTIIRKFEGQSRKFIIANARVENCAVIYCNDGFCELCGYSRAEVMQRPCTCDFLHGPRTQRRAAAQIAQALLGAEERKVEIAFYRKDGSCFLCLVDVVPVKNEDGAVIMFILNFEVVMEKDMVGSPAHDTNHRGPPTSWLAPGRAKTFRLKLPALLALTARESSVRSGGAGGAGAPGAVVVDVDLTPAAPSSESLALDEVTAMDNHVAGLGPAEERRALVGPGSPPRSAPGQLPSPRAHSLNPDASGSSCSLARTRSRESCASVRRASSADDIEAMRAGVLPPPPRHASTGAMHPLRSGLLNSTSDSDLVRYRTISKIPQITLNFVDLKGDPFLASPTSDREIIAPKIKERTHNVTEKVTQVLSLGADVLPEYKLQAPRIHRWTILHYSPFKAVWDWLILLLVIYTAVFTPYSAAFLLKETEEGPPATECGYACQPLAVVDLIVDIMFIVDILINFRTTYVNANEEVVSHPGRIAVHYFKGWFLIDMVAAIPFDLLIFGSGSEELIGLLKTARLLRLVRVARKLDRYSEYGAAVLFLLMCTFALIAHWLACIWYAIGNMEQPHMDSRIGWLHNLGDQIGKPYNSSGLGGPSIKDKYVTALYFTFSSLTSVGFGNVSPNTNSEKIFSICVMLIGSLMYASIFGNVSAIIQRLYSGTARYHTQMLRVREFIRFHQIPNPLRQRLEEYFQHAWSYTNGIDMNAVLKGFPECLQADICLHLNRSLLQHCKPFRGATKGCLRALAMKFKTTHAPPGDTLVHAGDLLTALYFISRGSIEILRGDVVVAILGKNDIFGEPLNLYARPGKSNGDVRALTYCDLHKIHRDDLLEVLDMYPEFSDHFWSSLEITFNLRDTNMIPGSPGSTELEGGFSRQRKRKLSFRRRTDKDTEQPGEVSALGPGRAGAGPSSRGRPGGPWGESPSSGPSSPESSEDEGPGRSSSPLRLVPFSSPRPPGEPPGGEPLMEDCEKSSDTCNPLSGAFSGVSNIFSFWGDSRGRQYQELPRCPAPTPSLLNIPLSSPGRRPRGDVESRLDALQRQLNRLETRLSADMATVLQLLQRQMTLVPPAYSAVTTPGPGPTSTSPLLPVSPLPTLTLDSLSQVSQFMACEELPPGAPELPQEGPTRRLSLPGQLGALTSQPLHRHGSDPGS
row,Compound,"hERG current change (%, negative = inhibition) at 10uM"
1,COc1ccc(C)cc1S(=O)(=O)N(C)CC(=O)N1CCN(C)CC1,2.65%
2,O=C(NCc1ccc(-c2nc3ccccc3s2)cc1)c1cc2ccccc2o1,-1.71%
3,CN1CCN(c2nc(-c3cccs3)nc3ccccc23)CC1,-73.9%
4,CC(C)(C)C(=O)NC1CCSC1=O (centres unmarked),8.46%
5,CCCCn1c(=O)n(C)c(=O)c2c3c(sc21)COC(C)(C)C3,-11.1%
6,COCCN1CCN(C(=O)c2cc(COc3ccc(F)cc3Cl)on2)CC1,-3.91%
7,Cl.Fc1ccc2c(c1)nnn2C1CCN(Cc2nnnn2CCc2ccccc2)CC1,-61.3%
8,C/C=C(/C)C(=O)O[C@H]1[C@@H](O)c2c(ccc3ccc(=O)oc23)OC1(C)C,3.92%
9,Cc1cccn2c(=O)c3cc(C(=O)NCc4cccnc4)c(=N)n(C(C)C)c3nc12,-69.4%
10,COc1cc(-c2nc(C(=O)NC3CCN(Cc4ccccc4)CC3)cc3c2[nH]c2ccccc23)cc(OC)c1OC,-59.6%
11,O=C(NCCCN1CCCC1=O)NC1CCCCC1,10.9%
12,CCOC(=O)C1CCN(Cc2nnnn2CCc2ccccc2)CC1,-4.94%
13,COc1ccc(-c2cc(-c3ccccc3)nc3ncnn23)cc1,-56.4%
14,Cc1ccc(CN2CCc3c(OCC(=O)Nc4cc(C)ccc4C)cccc3C2=O)cc1,4.23%
15,COc1ccc(-c2nnc(NC(=O)C(C)C)o2)cc1,-3.15%
16,CC(C)COc1ccc(Br)cc1CNC(C)(C)C.Cl,-41.8%
17,CCCC(C)C(=O)Nc1ccc(Cl)cn1 (centres unmarked),-7.45%
18,O=C(CNc1cccc(S(=O)(=O)N2CCCC2)c1)Nc1ccc(C(F)(F)F)cc1,15.1%
19,COC(=O)C1=C(CN2CCN(C)CC2)NC(=O)NC1c1cc(C)ccc1C (centres unmarked),-41%

row,Compound,"hERG current change (%, negative = inhibition) at 10uM"
1,Cc1ccc(-n2ncc3c(NCC4CCCO4)ncnc32)c(C)c1 (centres unmarked),12.9%
2,CCN(CC(=O)NC(c1ccccc1)c1ccccc1)Cc1nc2ccccc2c(=O)[nH]1,-32.4%
3,COc1ccccc1OCCn1c(C)c(C=O)c2ccccc21,-2.11%
4,O=C(Cc1ccc(Cl)cc1)Nc1ccc(C(=O)N2CCCCC2)cc1,14.5%
5,CN1CCN(c2nc(Nc3ccc(O)cc3)nc3ccccc23)CC1.Cl,-34.9%
6,COC(=O)c1cc(S(=O)(=O)NCc2ccc(Br)cc2)c[nH]1,-16.1%
7,O=C(NCCc1ccccc1)c1ccc(CS(=O)Cc2ccc(Cl)cc2)o1 (centres unmarked),-58.8%
8,Cc1ccc(S(=O)(=O)N2CCN(Cc3nc4sc(C)c(C)c4c(=O)[nH]3)CC2)cc1,18.2%
9,CCOc1ccc(-c2cnc3n2CCC3)cc1.Cl,-18.3%
10,CCNc1nc(Oc2ccc(=O)[nH]n2)nc(SC)n1,8.57%
11,Cc1c(C(C)(C)O)[nH]c2ccc(C#N)cc12,26.4%
12,Cn1c(N)c(C(=O)NCc2ccccc2Cl)sc1=S,18%
13,O=C(NCc1ccc(F)cc1)c1cccc(S(=O)(=O)N2CCOCC2)c1,-25.4%
14,COc1ccc2oc(C(=O)Nc3nccs3)c(C)c2c1,16.7%
15,CC1(C)C(C#N)=C(N)Oc2c1c(=O)oc1ccccc21,0.829%
16,CCN(CC)S(=O)(=O)c1cccc(-c2nnc(SCc3nc4ccccc4s3)o2)c1,-3.82%
17,CCOC(=O)CC1(c2ccccc2)CCOC(C)(C)C1 (centres unmarked),10.2%
18,CCn1ncc(CN2CCCC(C(=O)Nc3cccc(-c4cc5ccccc5[nH]4)c3)C2)c1C (centres unmarked),-56.7%
19,COc1ccc(C(OCC(O)CN2CCC(O)CC2)c2ccc(OC)cc2)cc1 (centres unmarked),-48%

row,Compound,"hERG current change (%, negative = inhibition) at 10uM"
1,O=C(NCc1ccco1)/C(=C/c1ccc(F)cc1)NC(=O)c1ccccc1,-14.1%
2,COc1ccccc1NC(=O)CSc1nnc(-c2ccco2)n1N,-3.82%
3,CC(=O)Nc1ccc(S(=O)(=O)N2CCN=C2C)cc1,5.24%
4,C=CCCCCCCCCC(=O)N1CCN(c2cc3c(cc2F)c(=O)c(C(=O)O)cn3CC)CC1,5.07%
5,COc1ccc(C(=O)NCc2ccon2)cc1OC1CCN(C(C)C)CC1,-45.6%
6,CC1CCC(C(C)C)C(OC(=O)Cn2c(-c3ccc(F)cc3)[n+](C)c3ccccc32)C1.[Cl-] (centres unmarked),-76.3%
7,O=C(COc1ccccc1-c1ccccc1)NCc1ccco1,-28%
8,CCC(C)NC(=O)c1ccc(CSc2nc3ccncc3n2Cc2ccc(F)cc2)cc1 (centres unmarked),-59%
9,O=C(Nc1ccc(Nc2ccccc2)cc1)c1cc([N+](=O)[O-])ccc1Cl,11.2%
10,O=C(Nc1cccc(S(=O)(=O)N2CCCCC2)c1)c1ccc([N+](=O)[O-])o1,-51.4%
11,COc1cc(OC)c(CN2CCC(CO)(CCOc3ccccc3)CC2)c(OC)c1,-86.4%
12,C/C(Cn1cnc([N+](=O)[O-])n1)=N/NC(=O)COc1c(Cl)cc(Cl)cc1Cl,-31.4%
13,CN(C)S(=O)(=O)N1CCc2ccc(NC(=O)c3ccc(C(F)(F)F)cc3)cc2C1,25.4%
14,Cc1ccccc1-[n+]1c(-c2ccccc2)cc(-c2ccccc2)cc1-c1ccccc1.[O-][Cl+3]([O-])([O-])[O-],-76.3%
15,CCN(CC(=O)Nc1c(F)cccc1F)C(=O)CSCC(=O)Nc1ccc(OC)cc1,-3.35%
16,COC(=O)C1=C(c2ccc(OC)c(OC)c2)C[C@@H]2CC[C@H]1N2C(=O)NCC1CC1,15.1%
17,COc1ccc2c(N)c(C(=O)NN)[nH]c2c1,2.16%
18,Cc1ccc(C(=O)n2nnc3ccccc32)cc1,7.37%
